According to PubChem BioAssay (NCATS):
Results filed as inconclusive are left out. Calls of active or inactive are those of the source. Calls follow the shape of the dose curve; as a rule, active = well fitted inhibition curve with a large enough effect; inconclusive = small, poorly fitted or top-dose-only effect; inactive = flat fitted curve, though single readings scatter.

Tests used:
Test in all cases: qHTS profiling for inhibitors of Plasmodium falciparum proliferation (AID 504749); also: nearly all actives have a fitted effect of over 60% in size
Conditions in all cases: P. falciparum in erythrocytes, SYBR Green DNA, 72 h; series mostly up to 28.7 µM
CP194 = system: CP194
In short: (§1)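 Three-day growth assay of blood-stage parasites in erythrocytes (0.3% parasitemia, 2.5% hematocrit) at 37 C, 5% CO2, quantified by SYBR Green DNA staining after overnight detergent lysis.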

CP201 = system: CP201
In short: as §1

CP203 = system: CP203
In short: as §1

CP211 = system: CP211
In short: as §1

CP215 = system: CP215
In short: as §1

CP217 = system: CP217
In short: as §1

CP237 = system: CP237
In short: as §1

CP238 = system: CP238
In short: as §1

CP247 = system: CP247
In short: as §1

CP250 = system: CP250
In short: as §1

CP252 = system: CP252
In short: as §1

CP256 = system: CP256
In short: as §1

CP262 = system: CP262
In short: as §1

CP265 = system: CP265
In short: as §1

CP266 = system: CP266
In short: as §1

CP268 = system: CP268
In short: as §1

CP269 = system: CP269
In short: as §1

CP286 = system: CP286
In short: as §1

CP291 = system: CP291
In short: as §1

CP260 = system: CP260
In short: as §1

Measured: Potency

CCc1ncnc2cc(OC)c(OC)cc12
not listed: CP260
inactive: all other assays above

Cc1ncc(COP(=O)(O)O)c(CN)c1O
not listed: CP247
inactive: all other assays above

COc1ccc(C(=O)CCC(=O)O)c2ccccc12
not listed: CP247 | CP266
inactive: all other assays above

c1ccc2c(c1)OCC(CN1CCCCC1)O2 (configuration not stated)
not listed: CP237
inactive: all other assays above

O=[n+]1ccn([O-])c2ccccc21
not listed: CP260
inactive: all other assays above

C[C@@](Cc1ccc(O)c(O)c1)(NN)C(=O)O
not listed: CP237 | CP260
inactive: all other assays above

CN(Cc1ccccc1)Cc1ccccc1
not listed: CP260
inactive: all other assays above

CN1C(C(=O)Nc2ccccn2)C(=O)c2sc(Cl)cc2S1(=O)=O (configuration not stated)
not listed: CP237 | CP291
inactive: all other assays above

CC(C)=CCC/C(C)=C/C=C/C(C)=C/C=C/C(C)=C/C=C/C=C(C)/C=C/C=C(C)/C=C/C=C(\C)CCC=C(C)C
not listed: CP237 | CP266
inactive: all other assays above

CCCCC(CC)CCC(CC(C)C)OS(=O)(=O)O (configuration not stated)
not listed: CP260
inactive: all other assays above

O=C(O)CC/C=C\CC[C@@H]1[C@@H](N2CCCCC2)[C@@H](O)C[C@@H]1OCc1ccc(-c2ccccc2)cc1
not listed: CP237 | CP266
inactive: all other assays above

Cc1ncc(C[n+]2csc(CCOP(=O)(O)O)c2C)c(N)n1
not listed: CP250
inactive: all other assays above

O=C1N=C2SCCN2C(=O)C1Cc1ccc(Cl)cc1 (configuration not stated)
not listed: CP260
inactive: all other assays above
